# Source: PubChem BioAssay (National Center for Advancing Translational Sciences (NCATS))
# PLK1 PBD block – PLK1 (human) polo-box domain binding inhibition; P53350; Plk1 PBD binding of FITC phosphopeptide, fluorescence polarization; Potency, µM, inactives show max response, negative = inhibition, actives largely listed as inhibitors; 360,000 compounds, 2.8% hits; further: potency means the concentration at half of the fitted maximal effect; series mostly up to about 57 µM; nearly all actives have a fitted effect of over 65% in size
# CCT modulator – cytosolic chaperonin activity modulation; purified chaperonin ATPase assay, HTRF ADP detection, 30 min; 360,000 compounds, 0.3% hits; activity change, % (no concentration beside the values), hits read low; in the data active means activity change below about -30%
#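 First, chaperonin was dispensed at 40 nM or 20 nM final depending on batch activity. Next, compounds were pinned at 76 uM and ATP added at 10 uM. After 30 min at 37 °C, ADP detection reagents ran 30 min at ambient temperature.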
# Sfp inh – inhibitors of Bacillus subtilis Sfp phosphopantetheinyl transferase; 310,000 compounds, 3.5% hits; Potency, µM, for inactives: largest response in the series, negative = inhibition, usual class: inhibitors; Q9F4F7; Biochemical Sfp PPTase activity, qHTS;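 further: the enzyme is Sfp with the accession as filed and its product quenches rhodamine fluorescence; potency means the concentration at half of the fitted maximal effect; 0% = enzyme reaction without inhibitor and -100% = no enzyme wells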
#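 Step 1, compound plus 15 nM Sfp-PPTase, 15 min, room temperature. Step 2, add rhodamine-CoA (5 uM) and BHQ-2-YbbR (12.5 uM). Step 3, read 525/598 nm fluorescence at 0 and 30 min.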
# G9a block – inhibitors of human histone lysine methyltransferase G9a; Q96KQ7; G9a H3K9 monomethylation, AlphaScreen, 2 h; Potency, µM (top dose mostly 102 µM), without a hit: at the highest dose activity, negative = inhibition, hits mostly inhibitors; 350,000 compounds, 8.8% hits; further: potency means the concentration at half of the fitted maximal effect; nearly all actives have a fitted effect of over 75% in size
#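 Signal arises when biotinylated H3K9 peptide, once monomethylated, bridges streptavidin donor and antibody-captured acceptor beads. Enzyme at 20 nM was preincubated 15 min with test compounds; peptide 500 nM and SAM 20 uM then reacted for 2 h.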
# Mm-Cpn inhibitor – M. maripaludis TRiC chaperonin inhibition. purified Mm-Cpn ATPase, ADP Transcreener TR-FRET. Potency, µM (series often up to 76.9 µM), for inactives: at the highest dose activity, negative = inhibition, usual class: inhibitors. 330,000 compounds, 0.031% hits; further: potency means the concentration at half of the fitted maximal effect; nearly all actives have a fitted effect of over 80% in size
#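 Purified archaeal Mm-CPN (25nM final) preincubated 10 min at 37degC with compound, then 10uM ATP for 30 min at 37degC; ADP measured by HTRF Transcreener TR-FRET; buffer 30 mM TRIS pH 7.4, 100mM KCl, 5mM MgCl2, 1mM DTT.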
# VDR inhibitor – inhibitors of human vitamin D receptor; VDR-SRC2-3 peptide fluorescence polarization, 2 h; AID 504847; Potency, µM, for inactives: max response, negative = inhibition, most hits filed as inhibitors; P11473; 400,000 compounds, 0.93% hits; further: potency means the concentration at half of the fitted maximal effect
# Target sequence (P11473 whole entry, looked up): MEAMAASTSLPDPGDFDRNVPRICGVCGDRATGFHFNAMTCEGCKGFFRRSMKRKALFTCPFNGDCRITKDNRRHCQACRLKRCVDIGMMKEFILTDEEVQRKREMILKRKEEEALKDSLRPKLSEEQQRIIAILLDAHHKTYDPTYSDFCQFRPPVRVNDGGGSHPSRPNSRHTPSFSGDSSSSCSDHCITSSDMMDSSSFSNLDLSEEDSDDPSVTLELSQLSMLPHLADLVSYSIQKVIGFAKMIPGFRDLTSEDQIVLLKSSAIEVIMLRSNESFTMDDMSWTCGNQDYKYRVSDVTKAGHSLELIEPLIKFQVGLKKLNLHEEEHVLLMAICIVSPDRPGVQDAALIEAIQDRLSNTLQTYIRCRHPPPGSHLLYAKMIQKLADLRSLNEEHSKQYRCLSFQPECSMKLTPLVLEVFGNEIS
#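 The screen uses fluorescence polarization to detect compounds that interfere with recruitment of the SRC2-3 coactivator peptide to VDR; plates are read after 2 h at room temperature.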
# The depositor's hits bear a star; ? = inconclusive; . = no result shown; [ ] = another dose, or the depositor's remark. The list is not random: actives were taken first. Their share in the collection is about 10%. Unless noted, the call rests on the fitted dose curve; in most records, active means well fitted curve in the direction sought with a large enough effect; inconclusive means small, poorly fitted or top-dose-only effect, or another doubt; inactive means no such curve, though single readings can be large; an effect the other way counts as inactive or inconclusive. Unless noted, on the % scale 0 is the no-effect control and ±100 the full control effect.
SMILES,PLK1 PBD block,CCT modulator,Sfp inh,G9a block,Mm-Cpn inhibitor,VDR inhibitor
COc1cccc(NC(=O)CN2CCN(S(=O)(=O)c3ccc(C(C)C)cc3)CC2)c1,29.9µM*,1.1,-2.4%,-50.9%[12.7 µM],1.5%,-1.5%
C=CCn1c(Cc2c[nH]c3ccccc23)n[nH]c1=S,-12.2%,-0.1,?,6.31µM*,-1.7%,7.4%
Cc1ccc(S(=O)(=O)/N=C2/NC(=O)/C(=C/c3ccccn3)S2)cc1,-21.5%,1.0,12.6%,56.2µM*,-2.3%,-2.5%
Cc1ccc(CNC(=O)c2ccc3c(c2)N(Cc2ccccc2F)C(=O)c2ccccc2S3(=O)=O)cc1,.,.,.,0.1%[59 µM],.,-10.6%
COc1ccc(C(=O)N/C(=C\c2cccc([N+](=O)[O-])c2)C(=O)Nc2cccc(C(=O)O)c2)cc1,-2.8%,-3.0,5.5%,1.9%,-2.5%,5.9%
O=C1/C(=C/c2cccnc2)SC(=S)N1N1CCOCC1,-12.0%,1.6,-24.7%,19.1%[12.7 µM],0.7%,-4.4%
CC(/C=C/c1ccco1)=N\NC(=O)c1cc(C)[nH]n1,-3.9%,-2.0,17.8µM*,50.1µM*,-13.2%,-29.6%
CCOc1ccc(/C=C(\C#N)C(=O)Nc2sc3c(c2C(=O)OC)C(C(=O)OC)CC3)cc1OC (stereo not given),.,.,.,1.41µM*,.,20µM*
CCOC(=O)c1sc(=S)n(C)c1N,-1.8%,-2.9,-22.8%,-31.2%,2.5%,8.6%
CCOc1cc(N2CCOCC2)c(OCC)cc1NC(=O)COC(=O)c1ccccc1C,-4.1%,-0.1,3.7%,-8.7%[59 µM],-0.7%,-2.4%
NC(N)=N/N=C/c1ccc2cccc(OCc3ccccc3)c2n1,-13.3%,-2.2,-18.8%,-35.0%,-4.8%,-17.1%
COc1ccc(OC)c(NC(=O)c2csnn2)c1,.,.,.,14.1µM*,.,-1.4%
CCn1cc(/C=C(\NC(=O)c2ccc(OC)c(OC)c2)C(=O)N2CCN(C)CC2)c2ccccc21,26.7µM*,1.3,5.1%,?,-27.2%,?
CCc1ccc(Cn2ncc3c(C(=O)O)cc(C)nc32)cc1,26.7µM*,-0.3,.,.,.,-9.6%
COc1cccc(OCC(=O)Nc2nnc3n2CCS3)c1,.,.,.,3.16µM*,.,4.1%
COc1ccc(/C=C/C(=O)c2c(O)cc(C)oc2=O)c(OC)c1,8.5%,-1.2,21.6%,-11.8%[59 µM],0.3%,-0.4%
COc1ccc(-c2nc(-c3ccc(NC(=O)c4ccncc4)cc3)no2)cc1OC,-6.9%,-3.4,12.3%,11.9%,-2.8%,-16.0%
CC(C)c1ccc(-n2cccc2/C=C2/C(=N)N3C=CSC3=NC2=O)cc1,7.9%,-2.8,-12.8%,7.3%,-14.3%,-12.6%
NC(=O)c1c(NC(=O)c2cccnc2)sc2c1CCCC2,-10.9%,-1.8,-7.2%,12.0%[59 µM],1.4%,-6.2%
O=C(Nc1sc2c(c1C(=O)Nc1ccccc1)CCC2)c1ccc(Br)cc1,.,.,.,42.4%[59 µM],.,4.5%
COc1ccc(NC(=O)c2ccc(-c3ccc(-c4noc(C)n4)cc3C)cc2)cc1OCCN(C)C,.,.,79.4µM*,15.8µM*,.,22.3%
O=c1oc2cc(O)ccc2cc1-c1nc2ccccc2o1,10.6µM*,-2.2,.,.,.,.
O=[N+]([O-])c1ccc(N=Nc2ccc(O)cc2O)cc1,-3.5%,1.2,-9.6%,39.8µM*,1.0%,14.8%
CCCn1cc(S(=O)(=O)c2ccc(CC)cc2)c(=O)c2ccccc21,.,.,.,-3.7%[59 µM],.,3.5%
COc1cccc(CNS(=O)(=O)c2c(C(=O)N3CCC(C)CC3)c(C)n(C)c2C)c1,.,.,.,-3.8%[59 µM],.,-4.1%
COc1cccc([C@H]2Nc3ccc(S(=O)(=O)Nc4cc(C)ccc4C)cc3[C@H]3C=CC[C@H]32)c1,.,.,.,12.6µM*,.,-7.9%
N#CC(C#N)=C1C=CC=CN1/C(=C\c1ccco1)C(=O)c1ccc(Br)cc1,2.99µM*,-1.6,8.91µM*,11.2µM*,-7.8%,10µM*
O=C(N/N=C/C(Cl)=C/c1ccc([N+](=O)[O-])cc1)C(=O)Nc1ccc(C(=O)O)cc1,29.9µM*,-1.0,?,50.1µM*,-1.1%,?
O=C(NC1CCCc2ccccc21)c1ccc2c(c1)sc1nc(-c3ccccc3)cn12 (stereo not given),.,.,.,-1.4%[59 µM],.,12.5%
Cc1ccc(S(=O)(=O)N2CCC(N3CCN(Cc4ccccc4)C(=O)C3=O)CC2)cc1C,.,.,.,6.9%[59 µM],.,0.9%
